{
  "source": "PubChem BioAssay AID743314",
  "about": "(Broad Institute, 2014)",
  "note": "Entries with a potency or affinity are not part of this list. Inconclusive results are not listed. Active and inactive are the calls of the source.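 How the source made its calls: active means fitted half-maximal concentration no higher than twice the top tested dose, in every repeat run; inconclusive means repeat runs disagree, poor fit, or flat partial inhibition; inactive means the rest.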",
  "data": [
    {"target": "Endoplasmic reticulum aminopeptidase 1 (Homo sapiens) (UniProt Q9NZ08)", "sequence (Q9NZ08 whole entry, looked up)": "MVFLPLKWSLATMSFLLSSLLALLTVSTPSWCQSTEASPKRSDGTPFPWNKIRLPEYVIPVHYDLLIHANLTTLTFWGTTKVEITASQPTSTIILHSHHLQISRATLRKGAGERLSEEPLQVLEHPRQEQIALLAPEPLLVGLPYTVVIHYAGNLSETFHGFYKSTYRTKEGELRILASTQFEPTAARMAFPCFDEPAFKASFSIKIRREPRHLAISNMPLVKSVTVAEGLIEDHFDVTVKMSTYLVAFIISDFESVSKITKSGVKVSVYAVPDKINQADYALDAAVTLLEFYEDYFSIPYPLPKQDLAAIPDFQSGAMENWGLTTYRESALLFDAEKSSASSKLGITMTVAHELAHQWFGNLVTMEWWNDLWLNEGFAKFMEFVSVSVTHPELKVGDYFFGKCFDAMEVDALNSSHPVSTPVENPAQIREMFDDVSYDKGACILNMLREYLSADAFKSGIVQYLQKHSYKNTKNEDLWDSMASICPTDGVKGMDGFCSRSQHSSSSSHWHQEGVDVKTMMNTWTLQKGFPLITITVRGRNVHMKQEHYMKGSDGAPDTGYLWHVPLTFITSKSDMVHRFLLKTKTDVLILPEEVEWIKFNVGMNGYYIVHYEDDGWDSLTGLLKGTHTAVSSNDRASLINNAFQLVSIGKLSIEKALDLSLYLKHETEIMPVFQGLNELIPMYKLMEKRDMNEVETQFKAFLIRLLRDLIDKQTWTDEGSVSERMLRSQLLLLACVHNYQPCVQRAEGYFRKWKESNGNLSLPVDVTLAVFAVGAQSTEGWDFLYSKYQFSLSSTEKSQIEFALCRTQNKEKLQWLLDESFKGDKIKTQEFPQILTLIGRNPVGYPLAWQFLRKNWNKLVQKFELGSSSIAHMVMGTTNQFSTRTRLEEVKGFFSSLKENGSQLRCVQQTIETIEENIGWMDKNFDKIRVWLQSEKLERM", "experiment": "inhibition of human ERAP1 enzyme activity – biochemical, cherry-pick, set 2, plate reader, dose response (AID 743314);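 further: 0% = neutral control wells and -100% = L-leucinethiol positive control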", "settings": "Recombinant ERAP1, Leu-AMC fluorescence, 60 min; series mostly up to 11 µM; activity change, negative = inhibition: at the top concentration", "values": [
      {"smiles": "CC(C)C(NC(=O)CCNC(=O)c1ccc([N+](=O)[O-])cc1)c1nc2ccccc2[nH]1", "note": "(stereo unspecified)", "activity change, negative = inhibition": "1.84% (inactive)"},
      {"smiles": "Cc1cccc2sc(N(CCCN(C)C)C(=O)c3ccc4ncsc4c3)nc12", "activity change, negative = inhibition": "-4.43% (inactive)"},
      {"smiles": "O=C(C[C@H]1CC[C@@H]2[C@H](COC[C@@H](O)CN2C(=O)Nc2cccc(Cl)c2)O1)N1CCCCC1", "activity change, negative = inhibition": "63.7% (inactive)"},
      {"smiles": "C[C@H]1CN([C@@H](C)CO)C(=O)c2cccc(NC(=O)Nc3ccc(F)cc3)c2O[C@@H]1CN(C)C(=O)Nc1ccc2c(c1)OCO2", "activity change, negative = inhibition": "51% (inactive)"},
      {"smiles": "COc1ccc(CN(C)C[C@H]2OCCCC[C@H](C)Oc3ccc(NS(=O)(=O)c4cccs4)cc3C(=O)N([C@H](C)CO)C[C@@H]2C)cc1", "activity change, negative = inhibition": "50.9% (inactive)"},
      {"smiles": "CCC(=O)N1[C@@H](CO)[C@@H](c2ccccc2)C12CN(Cc1cccnc1)C2", "activity change, negative = inhibition": "43% (inactive)"}
    ]}
  ]
}
